In PubChem BioAssay (EPA / NIEHS):
Results filed as inconclusive are left out. Activity calls are given as the source filed them. Rule for the calls, unless noted: active = hit-call score of the fitted dose curve at least 0.9, where 1 is the maximum; inconclusive = response in the unintended direction; inactive = score below 0.9.

How the values were obtained:
[1] = ATG_TCF_b_cat_CIS: Attagene CIS-FACTORIAL HepG2 Assay for human T-Cell-Factor with beta-catenin (TCF/b-cat) (AID 2282965; active = hit-call score of the fitted dose curve at least 0.9, where 1 is the maximum; inactive = score below 0.9); details: HepG2 TCF/beta-catenin cis-reporter transcription, actives raise or lower the signal
Method in brief: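 Endogenous TCF/LEF activity read as reporter transcript level via RT-PCR and capillary electrophoresis fluorescence in transfected HepG2, 24 h exposure; gain or loss of signal fitted against DMSO controls.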

[2] = ATG_TAL_CIS: Attagene CIS-FACTORIAL HepG2 Assay for human TAL Basal Promoter (AID 2282966; active = hit-call score of the fitted dose curve at least 0.9, where 1 is the maximum; inactive = score below 0.9;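 note: background control endpoint measuring basal TAL promoter reporter mRNA not a specific factor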); details: HepG2 Attagene cis-factorial TAL promoter reporter; actives raise or lower the signal
Method in brief: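 After 24 hours of chemical exposure, transfected HepG2 cells yielded RNA that was converted to 6-FAM-labelled, HpaI-digested reporter fragments for capillary electrophoresis. Values derive from bidirectional fitting against DMSO controls.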

[3] = ATG_TGFb_CIS: Attagene CIS-FACTORIAL HepG2 Assay for human Transforming Growth Factor (TGF) (AID 2282967; active = hit-call score of the fitted dose curve at least 0.9, where 1 is the maximum; inactive = score below 0.9); details: HepG2 Attagene CIS TGFb reporter, mRNA transcription; actives raise or lower the signal
Method in brief: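 HepG2 cells transiently transfected with cis-promoter-driven multiplexed reporter units; 24 h compound exposure. Reporter mRNA measured by RT-PCR, 6-FAM labeling, HpaI digestion and capillary electrophoresis; bidirectional fit versus DMSO baseline.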

[4] = ATG_VDRE_CIS: Attagene CIS-FACTORIAL HepG2 Assay for human Vitamin D Receptor Element (VDRE) (AID 2282968; active = hit-call score of the fitted dose curve at least 0.9, where 1 is the maximum; inactive = score below 0.9); details: HepG2 VDRE cis-reporter transcription, actives raise or lower the signal
Method in brief: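 Measures endogenous factor activity through cis-element-driven reporter transcripts in transiently transfected HepG2. Cells are treated 24 h; reporter mRNA is quantified by RT-PCR and capillary electrophoresis; fitting is bidirectional.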

[5] = biological target: Nuclear receptor subfamily 1 group I member 3 (Homo sapiens) (UniProt Q14994); assay: ATG_CAR_TRANS: Attagene TRANS-FACTORIAL HepG2 Assay for human Constitutive Androstane Receptor (CAR) (AID 2282969); details: HepG2 Attagene TRANS-FACTORIAL CAR reporter;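 note: activators raise reporter mRNA above DMSO so AC50 marks induction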
Method in brief: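 Signal is reporter mRNA induction relative to DMSO, measured 24 h after dosing by RT-PCR with fluorescent primer extension and capillary electrophoresis. Human HepG2 liver cells carried transiently transfected chimeric NR-Gal4/GAL4-UAS reporter constructs.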

[6] = biological target: Estrogen receptor (Homo sapiens) (UniProt P03372); assay: ATG_ERa_TRANS: Attagene TRANS-FACTORIAL HepG2 Assay for human Estrogen Receptor alpha (ERa) (AID 2282970); details: HepG2 Attagene TRANS ERa GAL4 reporter, mRNA
Method in brief: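 Liver-derived HepG2 cells expressing chimeric nuclear receptor-Gal4 proteins from transient transfection were exposed for 24 hours. Gain of reporter mRNA signal versus DMSO, read by capillary electrophoresis of FAM-labelled PCR products, was recorded.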

[7] = biological target: X-box-binding protein 1 (Homo sapiens) (UniProt P17861); assay: ATG_Xbp1_CIS: Attagene CIS-FACTORIAL HepG2 Assay for human X-box Binding Protein 1 (XBP1) (AID 2282972; active = hit-call score of the fitted dose curve at least 0.9, where 1 is the maximum; inactive = score below 0.9); details: HepG2 XBP1 cis-element reporter, Attagene multiplex; actives raise or lower the signal
Method in brief: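 Human hepatoma HepG2, cis-element reporter system, 24 h treatment; mRNA quantified by RT-PCR/CE fluorescence; fit relative to DMSO.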

[8] = ATG_GAL4_TRANS: Attagene TRANS-FACTORIAL HepG2 Assay for GAL4 (Internal Marker) (AID 2282976); details: HepG2 Attagene TRANS GAL4 internal marker reporter
Method in brief: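 First, HepG2 cells were transfected with reporter units under GAL4-UAS control. Next, they were treated with chemical for 24 h. Finally, RNA was reverse-transcribed, PCR-amplified, FAM-labelled and resolved by capillary electrophoresis, with induction scored against DMSO.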

[9] = biological target: Glucocorticoid receptor (Homo sapiens) (UniProt P04150); assay: ATG_GR_TRANS: Attagene TRANS-FACTORIAL HepG2 Assay for human Glucocorticoid Receptor (GR) (AID 2282978); details: HepG2 Attagene TRANS GR reporter, mRNA transcription;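 note: activators score as hits since higher reporter transcript over DMSO is fitted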
Method in brief: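 HepG2 cells transiently transfected with multiplexed reporter units in which chimeric NR-GAL4 proteins drive GAL4-UAS reporters; 24 h compound exposure. Reporter mRNA measured by RT-PCR, 6-FAM labelling, HpaI digestion and capillary electrophoresis; gain-of-signal fitted versus DMSO.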

[10] = biological target: Bile acid receptor (Homo sapiens) (UniProt Q96RI1); assay: ATG_FXR_TRANS: Attagene TRANS-FACTORIAL HepG2 Assay for Farnesoid X Receptor (FXR) (AID 2282979); details: HepG2 Attagene TRANS FXR-GAL4 reporter transcription;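 note: hits raise reporter mRNA above DMSO so AC50 marks FXR activation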
Method in brief: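 Transient transfection of HepG2 with multiplexed GAL4-UAS reporter units; exogenous FXR-GAL4 chimera. Dose 24 h → TriZol RNA → oligo(dT) RT → PCR, 6-FAM primer extension, HpaI cut → CE. Gain vs DMSO.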

[11] = biological target: Oxysterols receptor LXR-beta (Homo sapiens) (UniProt P55055); assay: ATG_LXRb_TRANS: Attagene TRANS-FACTORIAL HepG2 Assay for human Liver X Receptor beta (LXRb) (AID 2282981); details: HepG2 Attagene TRANS GAL4-LXRb reporter, mRNA
Method in brief: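 After 24 h of chemical treatment, transfected HepG2 cells yield total RNA; reporter cDNA is PCR-amplified, FAM-labelled, HpaI-cut and run on capillary electrophoresis. Signal reflects chimeric LXRb-Gal4 activity on GAL4-UAS reporters.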

[12] = biological target: Hepatocyte nuclear factor 4-alpha (Homo sapiens) (UniProt P41235); assay: ATG_HNF4a_TRANS: Attagene TRANS-FACTORIAL HepG2 Assay for human Hepatocyte Nuclear Factor 4 alpha (HNF4a) (AID 2282982); details: HepG2 HNF4a transactivation reporter, mRNA readout
Method in brief: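 Multiplexed reporter assay: transfected HepG2, 24 h exposure, total RNA → oligo(dT) RT → PCR → 6-FAM extension → HpaI digest → CE fluorescence. DMSO = negative control.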

[13] = ATG_M_06_TRANS: Attagene TRANS-FACTORIAL HepG2 Assay for M06 Transcription Factor (Internal Marker) (AID 2282983); details: HepG2 Attagene TRANS M06 internal marker reporter
Method in brief: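 Background control endpoint: reporter mRNA from transiently transfected HepG2 after 24 h dosing, detected by RT-PCR with capillary electrophoresis fluorescence. Analysed for gain versus DMSO.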

[14] = ATG_M_32_TRANS: Attagene TRANS-FACTORIAL HepG2 Assay for M32 Transcription Factor (Internal Marker) (AID 2282984); details: HepG2 Attagene TRANS M32 internal marker reporter;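 note: transcript level of a background control reporter unit measured by RT-PCR and capillary electrophoresis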
Method in brief: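 Cell-based TRANS-format assay in HepG2: exogenous chimeric GAL4 reporter units transiently expressed, compounds applied 24 h. Reporter mRNA detected by RT-PCR plus capillary electrophoresis; this readout is an internal background marker.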

[15] = biological target: Transcriptional activator Myb (Homo sapiens) (UniProt P10242); assay: ATG_Myb_CIS: Attagene CIS-FACTORIAL HepG2 Assay for human Myeloblastosis (Myb) Proto-Oncogene Transcription Factor (AID 2282986; active = hit-call score of the fitted dose curve at least 0.9, where 1 is the maximum; inactive = score below 0.9); details: HepG2 Attagene CIS-FACTORIAL Myb reporter transcription; actives raise or lower the signal
Method in brief: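 HepG2 cells were transiently transfected with cis-regulated multiple reporter transcription units reflecting endogenous Myb activity, then exposed to compound for 24 hours. Reporter mRNA was measured by RT-PCR with capillary electrophoresis; bidirectional fitting versus DMSO baseline.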

[16] = ATG_M_19_TRANS: Attagene TRANS-FACTORIAL HepG2 Assay for M19 Transcription Factor (Internal Marker) (AID 2282974); details: HepG2 Attagene TRANS-FACTORIAL M19 internal marker reporter
Method in brief: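 HepG2 cells transiently transfected with multiple GAL4-UAS reporter transcription units were exposed to chemicals for 24 h. Reporter mRNA was read by RT-PCR, 6-FAM primer extension, HpaI digestion and capillary electrophoresis; gain of signal fitted relative to DMSO.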

[17] = biological target: Oxysterols receptor LXR-alpha (Homo sapiens) (UniProt Q13133); assay: ATG_LXRa_TRANS: Attagene TRANS-FACTORIAL HepG2 Assay for human Liver X Receptor alpha (LXRa) (AID 2282980); details: HepG2 Attagene TRANS reporter, LXRa transactivation
Method in brief: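 Transfect HepG2 with GAL4-UAS multiplex reporter constructs (TRANS format, chimeric receptor-GAL4); treat 24 h; extract RNA, reverse-transcribe, PCR-amplify, FAM-label, HpaI-digest; resolve fragments by capillary electrophoresis. Upward response vs DMSO.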

[18] = biological target: Nuclear receptor subfamily 4 group A member 2 (Homo sapiens) (UniProt P43354); assay: ATG_NURR1_TRANS: Attagene TRANS-FACTORIAL HepG2 Assay for human Nuclear Receptor Related Protein 1 (NURR1) (AID 2282985); details: HepG2 Attagene TRANS reporter, mRNA readout
Method in brief: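 Measures transcriptional activation by an exogenous NR-Gal4 chimera in transfected HepG2 liver cells. After 24 h, reporter RNA is reverse-transcribed, amplified and resolved by capillary electrophoresis; DMSO defines baseline.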

[19] = biological target: Steroid hormone receptor ERR1 (Homo sapiens) (UniProt P11474); assay: ATG_ERRa_TRANS: Attagene TRANS-FACTORIAL HepG2 Assay for human Estrogen-Related Receptor alpha (ERRa) (AID 2282971); details: HepG2 Attagene TRANS reporter, ERRa transactivation
Method in brief: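 Reporter transcript induction was quantified by RT-PCR and capillary electrophoresis of FAM-labelled, HpaI-cut products after 24 h treatment of HepG2 cells carrying transiently transfected GAL4-UAS reporter units and an exogenous ERRa-Gal4 fusion; activity scored as increase over DMSO.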

[20] = biological target: Estrogen-related receptor gamma (Homo sapiens) (UniProt P62508); assay: ATG_ERRg_TRANS: Attagene TRANS-FACTORIAL HepG2 Assay for human Estrogen-Related Receptor gamma (ERRg) (AID 2282977); details: HepG2 Attagene TRANS reporter, ERRg transactivation;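 note: hits increase reporter signal over DMSO so potencies reflect activators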
Method in brief: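 Readout: fluorescent reporter-mRNA fragments resolved by capillary electrophoresis after RT-PCR and HpaI cut. Cells: transiently transfected HepG2 carrying GAL4-UAS reporters driven by exogenous NR-Gal4 chimeras, dosed 24 h. Activity fitted upward relative to DMSO baseline.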

Measured: AC50

Chain of Transcriptional activator Myb (Homo sapiens) (P10242 whole entry, looked up): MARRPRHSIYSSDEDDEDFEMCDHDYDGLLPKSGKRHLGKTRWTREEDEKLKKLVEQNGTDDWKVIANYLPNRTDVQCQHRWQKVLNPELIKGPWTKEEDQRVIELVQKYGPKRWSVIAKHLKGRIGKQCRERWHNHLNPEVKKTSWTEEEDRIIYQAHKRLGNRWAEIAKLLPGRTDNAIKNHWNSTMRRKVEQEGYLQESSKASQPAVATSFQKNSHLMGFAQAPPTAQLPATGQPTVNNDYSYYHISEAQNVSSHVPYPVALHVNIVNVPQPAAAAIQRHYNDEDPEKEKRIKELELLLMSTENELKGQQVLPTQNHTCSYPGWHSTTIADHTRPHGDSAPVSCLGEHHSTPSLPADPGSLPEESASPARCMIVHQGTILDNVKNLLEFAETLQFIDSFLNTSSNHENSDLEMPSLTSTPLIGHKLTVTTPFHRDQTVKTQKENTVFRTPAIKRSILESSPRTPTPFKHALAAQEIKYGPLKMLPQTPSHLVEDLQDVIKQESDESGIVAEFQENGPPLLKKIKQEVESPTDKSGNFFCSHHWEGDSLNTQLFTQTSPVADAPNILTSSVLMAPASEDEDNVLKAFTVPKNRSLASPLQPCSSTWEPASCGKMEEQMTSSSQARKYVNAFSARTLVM
Chain of X-box-binding protein 1 (Homo sapiens) (P17861 whole entry, looked up): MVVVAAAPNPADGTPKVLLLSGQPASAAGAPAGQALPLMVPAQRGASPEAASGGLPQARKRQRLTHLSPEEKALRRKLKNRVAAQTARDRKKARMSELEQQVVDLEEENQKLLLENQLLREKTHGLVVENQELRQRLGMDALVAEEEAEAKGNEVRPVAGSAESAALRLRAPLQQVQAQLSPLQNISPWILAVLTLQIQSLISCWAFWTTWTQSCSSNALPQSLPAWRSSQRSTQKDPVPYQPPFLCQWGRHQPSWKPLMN
Chain of Oxysterols receptor LXR-alpha (Homo sapiens) (Q13133 whole entry, looked up, the tested form may be a part): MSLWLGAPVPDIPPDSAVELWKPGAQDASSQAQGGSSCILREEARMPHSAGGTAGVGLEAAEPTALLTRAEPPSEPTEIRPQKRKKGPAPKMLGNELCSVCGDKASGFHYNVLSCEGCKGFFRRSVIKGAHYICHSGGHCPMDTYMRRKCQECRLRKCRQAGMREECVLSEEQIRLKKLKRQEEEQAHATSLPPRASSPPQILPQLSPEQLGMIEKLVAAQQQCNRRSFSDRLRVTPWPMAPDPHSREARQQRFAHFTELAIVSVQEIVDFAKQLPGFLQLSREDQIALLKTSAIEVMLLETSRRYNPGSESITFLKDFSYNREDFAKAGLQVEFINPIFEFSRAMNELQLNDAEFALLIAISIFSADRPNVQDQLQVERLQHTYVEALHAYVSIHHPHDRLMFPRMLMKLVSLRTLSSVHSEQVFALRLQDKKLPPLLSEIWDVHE
Chain of Hepatocyte nuclear factor 4-alpha (Homo sapiens) (P41235 whole entry, looked up): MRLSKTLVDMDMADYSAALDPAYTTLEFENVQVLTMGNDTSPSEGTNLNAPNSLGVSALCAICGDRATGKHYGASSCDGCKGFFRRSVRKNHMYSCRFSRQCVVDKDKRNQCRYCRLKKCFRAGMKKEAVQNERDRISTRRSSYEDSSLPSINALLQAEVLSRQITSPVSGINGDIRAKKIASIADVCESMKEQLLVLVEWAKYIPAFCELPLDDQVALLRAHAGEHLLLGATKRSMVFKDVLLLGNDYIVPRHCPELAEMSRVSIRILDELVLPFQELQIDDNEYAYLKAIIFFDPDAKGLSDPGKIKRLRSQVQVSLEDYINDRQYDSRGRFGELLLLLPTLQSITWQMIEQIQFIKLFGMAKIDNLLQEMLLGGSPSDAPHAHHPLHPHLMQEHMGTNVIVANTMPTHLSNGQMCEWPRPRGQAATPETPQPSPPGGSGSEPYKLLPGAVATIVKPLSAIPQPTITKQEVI
Chain of Oxysterols receptor LXR-beta (Homo sapiens) (P55055 whole entry, looked up, the tested form may be a part): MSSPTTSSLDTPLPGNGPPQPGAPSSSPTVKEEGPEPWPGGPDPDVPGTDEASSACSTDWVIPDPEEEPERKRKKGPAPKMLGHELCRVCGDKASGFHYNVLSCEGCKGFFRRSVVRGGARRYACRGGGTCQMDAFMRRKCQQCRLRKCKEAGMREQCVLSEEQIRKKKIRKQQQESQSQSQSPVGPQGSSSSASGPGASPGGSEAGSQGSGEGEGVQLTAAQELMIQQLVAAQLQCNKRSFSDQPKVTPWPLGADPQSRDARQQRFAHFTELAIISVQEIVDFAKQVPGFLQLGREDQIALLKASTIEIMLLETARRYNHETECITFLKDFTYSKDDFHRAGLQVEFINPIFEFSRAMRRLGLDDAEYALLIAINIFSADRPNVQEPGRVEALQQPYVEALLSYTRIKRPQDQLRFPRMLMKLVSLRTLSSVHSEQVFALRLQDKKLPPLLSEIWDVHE
Chain of Estrogen-related receptor gamma (Homo sapiens) (P62508 whole entry, looked up, the tested form may be a part): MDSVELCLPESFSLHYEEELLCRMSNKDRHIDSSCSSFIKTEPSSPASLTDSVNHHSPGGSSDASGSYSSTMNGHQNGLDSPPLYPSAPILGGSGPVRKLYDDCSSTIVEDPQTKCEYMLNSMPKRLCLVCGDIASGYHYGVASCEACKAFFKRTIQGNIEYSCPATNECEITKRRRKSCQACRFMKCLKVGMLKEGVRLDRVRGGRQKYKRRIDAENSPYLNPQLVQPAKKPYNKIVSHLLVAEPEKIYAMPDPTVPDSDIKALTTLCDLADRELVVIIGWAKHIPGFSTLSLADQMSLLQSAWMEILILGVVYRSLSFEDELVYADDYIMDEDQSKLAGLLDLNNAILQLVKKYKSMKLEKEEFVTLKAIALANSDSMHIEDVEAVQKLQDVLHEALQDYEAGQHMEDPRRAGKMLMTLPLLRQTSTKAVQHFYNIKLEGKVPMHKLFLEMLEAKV
Chain of Glucocorticoid receptor (Homo sapiens) (P04150 whole entry, looked up, the tested form may be a part): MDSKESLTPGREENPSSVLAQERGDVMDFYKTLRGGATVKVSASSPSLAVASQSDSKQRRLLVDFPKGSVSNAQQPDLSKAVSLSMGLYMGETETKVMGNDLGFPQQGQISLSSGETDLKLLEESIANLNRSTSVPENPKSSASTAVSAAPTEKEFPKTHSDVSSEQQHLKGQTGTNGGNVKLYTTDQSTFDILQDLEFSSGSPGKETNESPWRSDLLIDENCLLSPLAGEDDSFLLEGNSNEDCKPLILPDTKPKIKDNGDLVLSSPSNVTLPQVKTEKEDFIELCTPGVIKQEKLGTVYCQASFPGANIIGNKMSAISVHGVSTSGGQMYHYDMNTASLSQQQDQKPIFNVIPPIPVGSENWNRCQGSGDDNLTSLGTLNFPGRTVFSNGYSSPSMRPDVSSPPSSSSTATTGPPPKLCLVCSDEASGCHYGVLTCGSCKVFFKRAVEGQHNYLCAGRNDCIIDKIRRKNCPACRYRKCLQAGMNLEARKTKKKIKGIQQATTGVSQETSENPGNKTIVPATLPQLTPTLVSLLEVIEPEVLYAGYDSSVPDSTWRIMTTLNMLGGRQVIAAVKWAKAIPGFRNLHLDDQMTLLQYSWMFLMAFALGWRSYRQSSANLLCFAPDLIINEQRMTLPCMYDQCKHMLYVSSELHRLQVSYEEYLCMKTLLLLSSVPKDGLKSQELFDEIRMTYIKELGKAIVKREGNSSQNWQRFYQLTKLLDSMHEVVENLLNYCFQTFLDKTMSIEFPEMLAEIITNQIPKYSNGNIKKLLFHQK
Chain of Nuclear receptor subfamily 4 group A member 2 (Homo sapiens) (P43354 whole entry, looked up, the tested form may be a part): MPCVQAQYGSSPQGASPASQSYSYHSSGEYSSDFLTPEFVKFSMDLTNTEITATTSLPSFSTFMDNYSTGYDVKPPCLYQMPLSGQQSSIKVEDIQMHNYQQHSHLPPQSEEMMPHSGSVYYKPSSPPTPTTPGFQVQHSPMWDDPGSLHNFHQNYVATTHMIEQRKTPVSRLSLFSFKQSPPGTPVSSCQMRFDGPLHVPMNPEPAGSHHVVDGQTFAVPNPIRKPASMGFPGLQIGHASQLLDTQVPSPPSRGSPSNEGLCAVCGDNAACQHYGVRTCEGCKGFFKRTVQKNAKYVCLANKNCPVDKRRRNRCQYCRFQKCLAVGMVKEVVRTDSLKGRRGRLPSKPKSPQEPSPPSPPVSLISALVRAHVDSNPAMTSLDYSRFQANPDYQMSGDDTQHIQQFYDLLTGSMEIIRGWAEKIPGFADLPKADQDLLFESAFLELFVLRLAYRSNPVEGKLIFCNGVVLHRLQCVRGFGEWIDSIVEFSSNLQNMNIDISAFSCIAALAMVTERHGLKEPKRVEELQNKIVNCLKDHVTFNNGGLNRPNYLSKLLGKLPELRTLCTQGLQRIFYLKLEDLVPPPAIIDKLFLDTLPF
Chain of Nuclear receptor subfamily 1 group I member 3 (Homo sapiens) (Q14994 whole entry, looked up, the tested form may be a part): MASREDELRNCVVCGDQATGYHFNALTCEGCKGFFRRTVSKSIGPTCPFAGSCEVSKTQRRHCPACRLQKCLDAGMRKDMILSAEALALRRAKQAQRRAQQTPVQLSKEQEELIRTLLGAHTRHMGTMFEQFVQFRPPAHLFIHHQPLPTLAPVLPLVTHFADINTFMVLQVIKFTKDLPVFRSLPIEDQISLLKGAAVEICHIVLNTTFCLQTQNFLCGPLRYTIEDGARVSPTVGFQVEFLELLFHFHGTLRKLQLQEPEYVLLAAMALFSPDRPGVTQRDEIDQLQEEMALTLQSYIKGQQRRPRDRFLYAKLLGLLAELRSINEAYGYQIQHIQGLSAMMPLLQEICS
Chain of Bile acid receptor (Homo sapiens) (Q96RI1 whole entry, looked up, the tested form may be a part): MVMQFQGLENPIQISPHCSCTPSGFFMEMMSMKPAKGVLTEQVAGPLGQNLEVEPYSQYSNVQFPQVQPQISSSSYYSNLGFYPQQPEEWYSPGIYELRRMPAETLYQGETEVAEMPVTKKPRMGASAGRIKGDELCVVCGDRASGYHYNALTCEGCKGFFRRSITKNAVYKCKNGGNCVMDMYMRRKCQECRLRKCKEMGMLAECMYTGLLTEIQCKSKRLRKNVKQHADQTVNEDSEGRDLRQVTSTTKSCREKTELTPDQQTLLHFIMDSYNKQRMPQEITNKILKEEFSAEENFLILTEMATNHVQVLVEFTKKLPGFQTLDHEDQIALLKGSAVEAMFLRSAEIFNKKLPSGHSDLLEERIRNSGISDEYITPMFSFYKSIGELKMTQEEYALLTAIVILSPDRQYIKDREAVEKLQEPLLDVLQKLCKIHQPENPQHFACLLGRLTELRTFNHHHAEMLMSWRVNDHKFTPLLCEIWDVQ

CCCCCCCOC(=O)c1ccc(O)cc1
inactive: [1] | [2] | [3] | [4] | [5] | [8] | [9] | [10] | [11] | [12] | [13] | [14] | [15]
active: [6] 8.4 µM | [7] 45.1 µM

CC(C)COC(=O)CC(C(=O)OCC(C)C)S(=O)(=O)O (centres undefined)
inactive: [1] | [2] | [3] | [4] | [5] | [7] | [16] | [17] | [11] | [18] | [15]

COc1cc(O)c(C(=O)c2ccccc2)cc1S(=O)(=O)O
inactive: [1] | [2] | [3] | [4] | [5] | [6] | [16] | [8] | [17] | [12] | [13] | [18] | [15]

c1ccc(Nc2cccc3ccccc23)cc1
inactive: [2] | [3] | [5] | [9] | [11] | [13] | [14]
active: [1] 50.8 µM | [4] 10.3 µM | [6] 2.75 µM | [7] 53.5 µM

COC(OC)(C(=O)c1ccccc1)c1ccccc1
active: [3] 138 µM | [4] 5.89 µM | [6] 0.817 µM
inactive: [1] | [2] | [19] | [7] | [16] | [8] | [20] | [9] | [12] | [13] | [14] | [18] | [15]

C=CC(=O)OCCCCCCOC(=O)C=C
inactive: [1] | [2] | [3] | [5] | [6] | [19] | [16] | [20] | [17] | [12] | [13] | [14] | [15]
active: [4] 25.6 µM | [7] 26.6 µM

C=Cc1ccc(OC(C)=O)cc1
inactive: [1] | [2] | [3] | [4] | [5] | [16] | [20] | [9] | [12] | [13] | [14] | [18] | [15]
active: [6] 31.6 µM | [7] 53.7 µM

C=C[Si](OCCOC)(OCCOC)OCCOC
active: [4] 5.92 µM
inactive: [1] | [2] | [3] | [5] | [6] | [7] | [16] | [8] | [17] | [12] | [14] | [18] | [15]

CCCCC(=O)O
inactive: [1] | [2] | [3] | [4] | [5] | [6] | [16] | [8] | [10] | [13] | [14] | [18] | [15]

CCN1CCCC1=O
inactive: [1] | [2] | [3] | [4] | [5] | [7] | [9] | [10] | [17] | [13] | [14]
